Screen size: about 330,000 compounds; about 2,600 (0.79%) were called active.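 Rule for the calls: active = mean ATP rescue above about 67%, or every replicate alone reaching that limit (limit read from the data, passing the limit was not always enough); inconclusive = no clear call, values can overlap the other calls; inactive = mean under the limit and some replicate under it.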 What follows is part of a selection rich in actives, with near analogues and random picks from the rest.
Assay: protection of differentiated C2C12 cells from simvastatin – single point, plate reader, primary screen (AID 602340);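 note: myotubes were challenged with 10 µM simvastatin during compound exposure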
Details: C2C12 myotubes + simvastatin, ATP luminescence, 48 h; at 7.49 µM; hits give high values; scaled: DMSO 0, geranylgeraniol control 100

| SMILES | rescue of ATP level |
| --- | --- |
| COCC(=O)Nc1ccc2c(c1)C(=O)N(C)[C@H]1CC[C@@H](CC(=O)Nc3cn(C)nc3C)O[C@@H]1CO2 | -1.7% (inactive) |
| CC(C)NC(=O)NC(=O)COC(=O)c1ccc(NC(=O)CC#N)cc1 | 113% (active) |
| Cc1ccc(C(=O)NNC(=O)CSc2nnc3ccccn23)cc1 | 0.262% (inactive) |
| COc1ccccc1N1CCN(C(=O)CSc2nnc(-c3ccoc3C)o2)CC1 | 2.45% (inactive) |
| COc1ccc(S(=O)(=O)N2CC[C@H]3[C@@H](CO)N(C)c4ccc(C#Cc5ccccc5OC)cc4[C@H]32)cc1 | 36% (inactive) |
| C[C@@H]1CN([C@@H](C)CO)C(=O)Cc2cc(NC(=O)CCN3CCOCC3)ccc2O[C@H]1CN(C)S(=O)(=O)c1ccccc1 | -6.12% (inactive) |
| CCCNC(=O)N1C[C@H](C)[C@@H](OC)CN(C)C(=O)c2ccc(NS(C)(=O)=O)cc2OC[C@@H]1C | -0.593% (inactive) |
| CCc1ccc(N2CC(C(=O)N3CCCCCC3)CC2=O)cc1 (centres undefined) | -5.19% (inactive) |
| COCC(=O)Nc1ccc2c(c1)[C@H]1C[C@H](CC(=O)NCc3cccnc3)O[C@H](CO)[C@H]1O2 | -1.76% (inactive) |
| CN1C(=O)c2cc(NS(C)(=O)=O)ccc2OC[C@@H]2O[C@@H](CC(=O)NCc3ccc(-c4ccccc4)cc3)CC[C@H]21 | 21.8% (inactive) |
| CC(=O)N1CCN(c2ccccc2NC(=S)NC(=O)c2cc3ccccc3o2)CC1 | 12.9% (inactive) |
| C[C@@H]1CN([C@H](C)CO)C(=O)c2cc(C#Cc3ccncc3)cnc2O[C@H]1CN(C)Cc1ccncc1 | -5.15% (inactive) |
| COCC(=O)N1C[C@H]2[C@@H](c3ccccc31)[C@@H](CO)N2C(=O)NC(C)C | 17% (inactive) |
| Cc1cc(C(=O)OCC(=O)c2c(N)n(C)c(=O)n(C)c2=O)c(C)o1 | 148% (active) |
| CCCN1CCN(C(=O)CCCNC(=O)c2ccc(Cl)cc2)CC1 | -1.82% (inactive) |
| COc1ccc(S(=O)(=O)Nc2cccc3c2O[C@@H](CN(C)C(=O)Nc2ccccc2)[C@@H](C)CN([C@H](C)CO)C3=O)cc1 | -38.3% (inactive) |
| COc1ccc(-c2ccc3n(c2=O)C[C@@H]2[C@@H](CO)[C@H](C(=O)Nc4ccccc4)[C@H]3N2C)cc1 | -0.124% (inactive) |
| O=C(Nc1ccccc1F)N[C@@H]1CC[C@H](CCNC(=O)C2CC2)O[C@@H]1CO | 3.31% (inactive) |
| CC(C)(C)c1cc(C(=O)NCc2cccnc2)ccn1 | -8.85% (inactive) |
| CCC1(CC)NC(=O)N(CC(=O)OCC(=O)NC(=O)c2ccccc2)C1=O | -1.1% (inactive) |
| CCCC(=O)N(CCc1ccccc1)Cc1nc2ccccc2c(=O)[nH]1 | 4.48% (inactive) |
| CCn1nnnc1SCC(=O)Nc1ccc(N(C)C)cc1 | -19% (inactive) |
| C[C@@H]1CCCCO[C@@H](CN(C)S(C)(=O)=O)[C@H](C)CN([C@@H](C)CO)C(=O)c2cc(NS(=O)(=O)c3ccc(F)cc3)ccc2O1 | 132% (active) |
| CC=CCn1c(SCCCc2ccccc2)nc2c1c(=O)[nH]c(=O)n2C | 1.54% (inactive) |
| CCS(=O)(=O)Nc1ccc2c(c1)C(=O)N(C)[C@@H]1CC[C@@H](CC(=O)N3CCCCC3)O[C@H]1CO2 | -21.4% (inactive) |

| SMILES | rescue of ATP level |
| --- | --- |
| CO[C@@H]1CN(C)C(=O)c2ccc(NC(=O)NC(C)C)cc2OC[C@H](C)N(Cc2ccc(-c3ccccn3)cc2)C[C@H]1C | 16.4% (inactive) |
| COC(=O)c1cnn2c(C(F)(F)F)cc(-c3ccco3)nc12 | 0.418% (inactive) |
| Cc1cccc(-c2ccc([C@@H]3[C@H](CO)N4CCCCN(C(=O)c5ccc6c(c5)OCO6)C[C@@H]34)cc2)c1 | -11.7% (inactive) |
| CO[C@H]1CN(C)C(=O)c2ccc(NS(C)(=O)=O)cc2OC[C@@H](C)N(C(=O)c2ccc3c(c2)OCO3)C[C@@H]1C | -7.88% (inactive) |
| O=C(C[C@H]1C=C[C@@H](NC(=O)C2CCOCC2)[C@@H](CO)O1)NCC1CCCCC1 | -2.92% (inactive) |
| Cc1cccc(C)c1N1CCN(S(=O)(=O)N2CCCCC2)CC1 | -15% (inactive) |
| O=C(NCC[C@H]1CC[C@@H](NC(=O)C2CCCCC2)[C@@H](CO)O1)c1ccc(F)cc1 | 10.2% (inactive) |
| C/C(=N\NC(=O)c1nc(C)cc(C)n1)c1ccccc1 | 121% (active) |
| Oc1ccc(-c2onc3ccc(Cl)cc23)cc1 | 108% (active) |
| Cc1ccc(NC(=O)C(=O)NCc2ccco2)c(C)c1 | 9.27% (inactive) |
| CO[C@@H]1CN(C)C(=O)c2cc(NC(C)=O)ccc2OC[C@H](C)N(Cc2ccccc2F)C[C@@H]1C | -2.5% (inactive) |
| C[C@@H]1CCCCO[C@@H](CN(C)C(=O)NC2CCCCC2)[C@H](C)CN([C@H](C)CO)C(=O)c2cc(NC(=O)Nc3cccc4ccccc34)ccc2O1 | -71% (inactive) |
| CC(C)(C)OC(=O)Nc1ccc([C@@H](NC(=O)OC(C)(C)C)C(=O)OC(C)(C)C)cc1 | 83.1% (active) |
| Cc1ccc(O)c(CNc2nc3ccccc3[nH]2)c1 | 2.19% (inactive) |
| CCCC(=O)Nc1ccc2c(c1)C(=O)N(C)C[C@@H](OC)[C@@H](C)CN(Cc1cncnc1)[C@@H](C)CO2 | -0.178% (inactive) |
| CN1C(=O)c2cc(NS(C)(=O)=O)ccc2OC[C@H]2O[C@H](CC(=O)NCc3ccccc3)CC[C@H]21 | -11.2% (inactive) |
| C[C@H](CO)N1C[C@H](C)[C@@H](CN(C)Cc2ccc(Cl)c(Cl)c2)Oc2ccc(NC(=O)Cn3cnnn3)cc2CC1=O | 88.7% (active) |
| C[C@@H]1CCCCO[C@@H](CN(C)Cc2ccc(Cl)c(Cl)c2)[C@H](C)CN([C@@H](C)CO)C(=O)c2cc(NS(C)(=O)=O)ccc2O1 | 98% (active) |
| COc1ccc2nc(N3CCN(C(=O)c4ccc([N+](=O)[O-])o4)CC3)sc2c1 | 73.2% (active) |
| CCS(=O)(=O)N1CCC(C(=O)N2CCN(c3ccccc3)CC2)CC1 | 2.16% (inactive) |
| O=C(Cc1ccc(-n2c(=O)c3sccc3n(Cc3ccc(F)cc3)c2=O)cc1)NCc1ccco1 | -0.81% (inactive) |
| O=C(CSc1ncn[nH]1)N/N=C/c1ccc(F)cc1 | 2.49% (inactive) |
| Cc1cccc(C=CC(=O)c2ccc(Cl)cc2)c1 | 3.66% (inactive) |
| OCCCNc1nc(-c2ccccc2)c2cc(Cl)ccc2n1 | 1.1% (inactive) |

From PubChem BioAssay AID602340 (Broad Institute, 2012)
